A selection: hits, their analogues and other compounds. The true share with any hit is near 5.8%.
KB-V1 cytotox: kills drug-selected multidrug resistant KB-V1 cells. AID 1347076. Potency, µM (doses to about 46.1 µM), usual class: cytotoxic. 400,000 compounds, 3.4% hits. KB-V1 MDR cells viability, CellTiter-Glo, 72 h; note: % is set by controls: 0 for no effect and ±100 for the full control effect; nearly all actives have a fitted effect of over 60% in size
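KB-V1 cells (P-gp-expressing MDR subline of KB-3-1) in phenol-red-free DMEM with 10% FBS were exposed to library compounds over a concentration series for 72 h at 37 degrees C. Viability read by CellTiter-Glo luminescence; concentration-effect curves fitted after normalization.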
PINK1 expr mod: PINK1 expression modulation. 410,000 compounds, 0.2% hits. Potency, µM (doses to about 76.6 µM), without a hit: at the highest dose activation (PINK1 increase), usual class: activators. PINK1 immunofluorescence, high-content cytometry, 24 h; active = well fitted activation curve with a large enough effect; inconclusive = small, poorly fitted or top-dose-only effect; cell line not stated here; note: % of control where 0% means no effect; nearly all actives have a fitted effect of over 65% in size
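PINK1 protein, normally rapidly degraded, was detected by immunofluorescence after 24 hour compound treatment of a stable cell line. Titration data (5 concentrations) came from laser-scanning cytometry, with CCCP-treated wells as controls.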
SW480 rerep: inducers of DNA re-replication in SW480 colon cancer cells; SW480 DNA re-replication, Hoechst DNA content imaging, 48 h; AID 624297; Potency, µM (top dose mostly 46.1 µM), inactives show top-dose re-replication activation, usual class: activators; 340,000 compounds, 1.8% hits; note: % of control where 0% means no effect; nearly all actives have a fitted effect of over 55% in size
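Image-based read-out: total Hoechst fluorescence of nuclei (405 nm excitation, 500-530 nm emission), with hits raising the fraction of high-intensity nuclei. SW480 colon cells incubated 48 hr with compounds at 37 C.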
MCF10A rereplic: DNA re-replication induction in MCF 10a cells; MCF 10A DNA re-replication, Hoechst nuclear intensity, 48 h; Potency, µM (highest dose often 46.1 µM), inactives show top-dose activity, positive = re-replication, hits mostly activators; 350,000 compounds, 2.9% hits; note: % of control where 0% means no effect; nearly all actives have a fitted effect of over 50% in size
12-LOX inh: ALOX12 (human) lipoxygenase inhibition; P18054; purified 12hLO, xylenol orange hydroperoxide absorbance; Potency, µM (top dose mostly 108 µM), inactives show top-dose activity change, negative = inhibition, usual class: inhibitors; 580,000 compounds, 1.1% hits; AID 1671190; note: % is set by controls: 0 for no effect and ±100 for the full control effect
Target sequence (P18054 whole entry, looked up): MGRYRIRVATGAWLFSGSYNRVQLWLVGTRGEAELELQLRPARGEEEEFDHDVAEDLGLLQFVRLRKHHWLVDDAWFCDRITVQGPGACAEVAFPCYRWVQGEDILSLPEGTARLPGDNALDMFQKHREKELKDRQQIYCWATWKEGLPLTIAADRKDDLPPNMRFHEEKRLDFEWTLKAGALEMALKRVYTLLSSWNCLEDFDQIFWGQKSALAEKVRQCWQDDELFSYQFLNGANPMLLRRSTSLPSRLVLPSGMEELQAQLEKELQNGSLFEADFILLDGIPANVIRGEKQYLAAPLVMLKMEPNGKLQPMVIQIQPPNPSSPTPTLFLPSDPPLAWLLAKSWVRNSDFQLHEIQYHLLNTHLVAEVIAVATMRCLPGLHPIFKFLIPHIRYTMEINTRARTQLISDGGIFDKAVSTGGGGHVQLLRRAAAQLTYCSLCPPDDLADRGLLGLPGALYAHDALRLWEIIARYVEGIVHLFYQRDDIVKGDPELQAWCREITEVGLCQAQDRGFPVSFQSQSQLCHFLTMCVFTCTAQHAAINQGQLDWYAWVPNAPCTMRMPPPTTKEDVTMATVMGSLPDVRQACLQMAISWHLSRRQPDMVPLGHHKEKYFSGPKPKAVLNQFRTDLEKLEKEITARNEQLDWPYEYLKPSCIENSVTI
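Purified human 12hLO at 150 nM in 25 mM Hepes, 0.01% Triton X-100, pH 7.0, preincubated 15 min at room temperature with compound. Reaction started with 40 uM arachidonic acid, 30 min at room temperature. Hydroperoxide measured by Fe-xylenol orange, 573/405 nm absorbance ratio.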
KB-3-1 tox: kills parental KB-3-1 adenocarcinoma cells | KB-3-1 viability, CellTiter-Glo ATP luminescence, 72 h | Potency, µM (series often up to 46.1 µM), hits mostly cytotoxic | 400,000 compounds, 1.4% hits | AID 1347075; note: % is set by controls: 0 for no effect and ±100 for the full control effect; nearly all actives have a fitted effect of over 60% in size
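Cytotoxicity in the drug-sensitive parental line KB-3-1 was scored as loss of CellTiter-Glo luminescence following 72 h incubation with compound. Values come from curve fitting of normalized concentration-response data.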
An asterisk follows results filed as active; i = inactive; ? = inconclusive; . = not tested or not shown; ! = a repeat was not active; [ ] = dose if it differs, or a comment. Unless noted, calls come from the whole dose curve; as a rule, active = well fitted curve in the direction sought with a large enough effect; inconclusive = small, poorly fitted or top-dose-only effect, or another doubt; inactive = no such curve, though single readings can be large; an effect the other way counts as inactive or inconclusive. Potency is the fitted concentration of half-maximal effect.

SMILES	KB-V1 cytotox	PINK1 expr mod	SW480 rerep	MCF10A rereplic	12-LOX inh	KB-3-1 tox
O=C(Nc1ccc(S(=O)(=O)N2CCCC2)cc1)c1ccccc1	?	1%	-152%	3%	-1%	i
Nc1nc2c(s1)C(c1cccc(OCc3cccc(F)c3)c1)CC(=O)N2 (centres undefined)	.	.	.	.	3.5µM*	.
O=[N+]([O-])c1ccc(Sc2ccc(Cl)c(Cl)c2)nc1	?	2%[38.3 µM]	17%	15µM*	-3%	i
COc1ccc(C(=O)/C=C2/c3ccccc3CC(C)(C)N2C)cc1	i	?	?	?	5%	i
O=C(N/N=C/c1cccc(I)c1)c1cccs1	.	.	.	.	19%	.
Cc1cc(C)c2cc(C(O)c3nnnn3Cc3ccccc3)c(=O)[nH]c2c1 (centres undefined)	i	-1%[38.3 µM]	4.6µM*	2.6µM*	13%	i
Cc1ccc(C(=O)Nc2ccc3oc(-c4ccncc4)nc3c2)cc1	.	.	.	.	-26%	.
Cc1cccc(-n2ncc3c(N4CCCCCC4)ncnc32)c1	.	5%	.	.	-23%	.
CCOC(=O)N1CCN(C(=O)c2ccc3c(=O)n(Cc4ccc(Cl)cc4)c(=S)[nH]c3c2)CC1	13µM*	3%	-4%	?	-6%	23µM*
O=C(CSc1nc(=O)n2cc(Cl)ccc2n1)Nc1cccc2ccccc12	26µM*	0%	24%	0%	-26%	?
C[C@@H](CSc1ccccc1)CN1CC[C@H](C(C)(C)C)CCC1=O	18µM*!	5%	-6%	?	-25%	?
CCc1c(C(=O)NC2CCCCC2)[nH]c(C)c1C(C)=O	18µM*	15%[38.3 µM]	-19%	14%	2%	i
CCN(CC)S(=O)(=O)c1cccc(NC(=O)C(=O)c2c(-c3ccccc3)cc3ccccn23)c1	3.3µM*	1%	2%	7%	0%	i
COc1ccc(S(=O)(=O)Nc2nc3ccccc3nc2Nc2cccc(C(F)(F)F)c2)cc1	.	.	.	.	-18%	.
COC1CCN(C(=O)c2cc(COc3cc(C)ccc3C)on2)CC1	?	3%	.	.	-12%	i
COc1ccc(C(=O)/C=C/C(=O)N(Cc2ccccc2)C(C(=O)NC2CCCCC2)c2ccncc2)c(O)c1 (centres undefined)	0.92µM*	5%	19%	1%	17%	i
O=C(CCN1C(=O)c2ccccc2S1(=O)=O)Nc1cccc(C(=O)O)c1	.	.	.	.	13%	.
COc1cccc(-n2nnnc2SCC(=O)Nc2ccc3c(c2)OCCO3)c1	i	3%	0%[9.22 µM]	-1%	-8%	i
COc1ccc(CSCC(=O)NCCC(C)C)cc1	i	3%	-4%	5%	?	i
Cn1c(=O)c2c(ncn2CCNc2ccc(Cl)cc2)n(C)c1=O	.	.	.	.	59%	.
COc1ccc(-n2c(Cc3cccn3C)nnc2SCC(=O)NCCc2ccccc2)cc1	9.2µM*	-4%[38.3 µM]	3%	8%	3%	i
COc1ccc(CNC(=O)C2CCN(c3nc4ccccc4o3)CC2)cc1	.	.	.	.	-11%	.
O=C(O)CCC(=O)N1CCN(c2nc(-c3ccccc3)c3ccccc3n2)CC1	i	0%	-5%	21µM*	87%	i
CCOc1cccc(C2C(C(=O)c3ccc(C)o3)=C(O)C(=O)N2c2nnc(C)s2)c1 (centres undefined)	i	0%	-1%	14%	?	i
CCN(CC(=O)Nc1ccc(NC(C)=O)cc1)Cc1coc(-c2ccccc2)n1	.	.	.	.	53%	.
SMILES	KB-V1 cytotox	PINK1 expr mod	SW480 rerep	MCF10A rereplic	12-LOX inh	KB-3-1 tox
CCNC(=O)NC(=O)CSc1nc2ccccc2n1CC(C)C	2.9µM*	3%	-3%	5%	0%	i
COc1ccc(/C=C/C(=O)c2ccc(O)c(CCCl)c2)cc1C	.	.	.	.	32µM*	.
COC(=O)C(NNc1ccccc1C)(NC(=O)c1ccc(F)cc1)C(F)(F)F (centres undefined)	i	-2%	1%	7%	?	i
CCOc1ccc2oc(C(=O)N3CCN(Cc4ccccc4)CC3)c(C)c2c1	i	5%	5%	21µM*	13%	i
COc1ccccc1/C=C/C=N/Nc1cccc(C(=O)O)c1	i	1%	7%	21µM*	-23%	i
CC(C)COc1ccc2[nH]c3c(c2c1)CCCC3=O	0.18µM*	-2%	-4%	0%	228%	0.92µM*
O=C(N/N=C1\CCSc2ccc(F)cc21)c1cccnc1	i	1%	-12%	-4%	3%	i
CC(C)c1ccc(NC(=O)CSc2nc3c(-c4ccccc4)c[nH]c3c(=O)n2C)cc1	.	.	.	.	31%	.
CCCCC[C@@H]1C=C(C(=O)O)[C@H](c2ccc(Br)cc2)N1S(=O)(=O)c1ccc(C)cc1	i	0%	-63%	?	35µM*	i
O=C(CCCN1C(=O)/C(=C\c2ccccc2)SC1=S)Nc1ccc(O)cc1C(=O)O	?	0%	7%	1%	?	i
C#Cc1cccc(NC(=O)c2nccnc2N)c1	.	.	.	.	-6%	.
CCCCNC(=O)COC(=O)c1c2c(nc3ccccc13)CCC2	i	-1%	-5%	-2%	?	i
Fc1cccc(COc2ccccc2CNc2ccccc2)c1	i	15%	3%	-3%	-24%	i
O=C(Nc1ccccc1C(=O)Nc1ccccn1)c1cccc([N+](=O)[O-])c1	i	1%	11%	3.7µM*	-17%	i
O=C(O)/C=C/C(=O)Nc1nc(-c2ccc3ccccc3c2)cs1	i	0%	5%	21%	1%	i
CCCCCCn1c2c(c(=N)c3c1CCC3)CCC2	i	6%[38.3 µM]	1%	15%	-10%	2.1µM*
COc1cccc(/C=C2\SC(=S)N(CCC(=O)N3CCCCC3CCO)C2=O)c1 (centres undefined)	?	1%	18µM*	23µM*	-11%	?
COc1ccc2cc(C(=O)Nc3ccccc3)c(C)nc2c1	.	.	.	.	0%	.
COc1ccc(CN(C)Cc2nc(Cc3cccc(F)c3)no2)c2cccnc12	1.8µM*	0%	3%	?	-1%	?
Cc1ccccc1CN1CC[C@H](c2nc3ncccc3[nH]2)C1	.	.	.	.	24%[176 µM]	.
CC(C)c1ccc(C(=O)Nc2ccc(N3CCOCC3)cc2)cc1	i	13%	?	23µM*	?	?

Bioassay records deposited in PubChem by National Center for Advancing Translational Sciences (NCATS).
